The list is not random: actives were taken first. Their share in the collection is about 3.4%.
MITF primary = human MITF inhibition, primary screen | AlphaScreen MITF homodimerization, bead proximity signal | 650,000 tested, 0.91% active | inhibition, % at 2.6 µM | O75030 | AID 1259374; in the data active = inhibition above about 50%
GPR151 ag = activators of human GPR151 | AID 1508602 | 650,000 tested, 1% active | PathHunter beta-arrestin GPR151 cells, luminescence | activation, % at 11.2 µM; in the data active = activation above about 4.9%
Target sequence (Q8TDV0 whole entry, looked up): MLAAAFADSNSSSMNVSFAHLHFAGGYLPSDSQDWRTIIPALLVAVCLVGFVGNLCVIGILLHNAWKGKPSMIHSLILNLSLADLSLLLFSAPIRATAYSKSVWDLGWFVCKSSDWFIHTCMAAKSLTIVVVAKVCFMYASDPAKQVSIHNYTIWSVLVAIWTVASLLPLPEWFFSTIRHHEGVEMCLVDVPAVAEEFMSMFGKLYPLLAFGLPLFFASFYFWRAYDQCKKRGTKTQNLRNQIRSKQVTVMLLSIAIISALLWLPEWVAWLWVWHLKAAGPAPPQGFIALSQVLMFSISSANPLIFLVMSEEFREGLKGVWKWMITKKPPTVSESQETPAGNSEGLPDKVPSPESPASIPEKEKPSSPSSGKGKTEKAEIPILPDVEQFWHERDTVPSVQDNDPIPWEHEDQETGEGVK
FBW7 act = human FBW7 E3 ligase activation, primary screen | 650,000 tested, 0.13% active | normalized activity (activation), % at 26.1 µM | AlphaScreen FBW7–phospho-cyclin E peptide binding, activator screen | Q969H0; in the data active = normalized activity above about 1.9%;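 also: purified mutant Fbw7 with reduced substrate affinity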
TEAD-YAP inh = TEAD-YAP interaction inhibition; AID 1259422; HEK-TIYL cells, TEAD-Gal4/YAP UAS-luciferase luminescence; inhibition, % at 9.12 µM; 640,000 tested, 1.4% active; in the data active = inhibition above about 32%
Hits are given with their value; 0 = inactive; ! = a repeat was not active.

SMILES	MITF primary	GPR151 ag	FBW7 act	TEAD-YAP inh
COc1cc2nc(Nc3ccc4ncccc4c3)nc(NC3CC3)c2cc1OC	0	0	0	0
CCCOCCOC(=O)c1[nH]c2c(c1C)C(=O)CC(c1ccc(OC)c(OC)c1)C2 (configuration not stated)	0	0	0	0
COc1cccc(/C=N/NC(=O)c2cc(-c3ccc(C)cc3)n[nH]2)c1	0	0	0	45
Cc1ccc(-c2cccc3cnc(Nc4cccc(C(=O)N5CCCC5)c4)nc23)cn1	0	0	0	0
Cc1ccc(NC(=O)/C(Cl)=C\c2ccccc2)cc1	0	0	0	65.5
CCc1ccccc1NC(=O)c1ccc(NCc2ccccc2OC)c([N+](=O)[O-])c1	0	0	0	43.0
COc1ccc(C(=O)Cn2ccsc2=N)cc1	0	0	0	0
COCCNC(=O)c1ccc2cncc(-c3ccsc3)c2n1	0	0	0	78.0
Cc1ccccc1NC(=O)c1sc2nc3c(cc2c1N)C(=O)CCC3	0	0	0	39
O=CNC(n1ccc(=O)[nH]c1=O)C(Cl)(Cl)Cl (configuration not stated)	0	0	0	0
CN1CCN(c2ccc(-c3nc(NCCO)c4ncn(-c5ccccc5)c4n3)cc2)CC1	0	0	0	73
O=[N+]([O-])c1ccc(NC2CCCCC2)nc1	0	0	0	0
COc1cccc(/C=C/c2nc3ccccc3c(=O)[nH]2)c1O	0	0	0	64.9
Fc1cncc(-c2ccnc(Nc3ccc(-c4cnn(CCN5CCOCC5)c4)cc3)n2)c1	0	0	0	0
Cc1cc(N2CCOCC2)nc2ccc(NC(=O)c3ccncc3)cc12	0	0	0	48.7
CC1CCCCN1CC(O)COc1ccc2c(c1)CCC2 (configuration not stated)	0	0	0	0
O=C(c1coc(=O)c2ccccc12)N1CCN(c2ccccc2F)CC1	0	0	0	0
Cc1[nH]ncc1-c1ccc2cnc(Nc3ccc(-n4cnc(N5CCOCC5)n4)cc3)nc2c1	0	0	0	85
O=C1NC(c2ccccc2)=N/C1=C/c1ccccc1	0	0	0	0
COc1ccc(-c2cc3nc4c(c(NCCN)n3n2)CCC4)cc1OC	0	0	0	0
O=C(NC(c1ccc(Cl)cc1)c1ccc2cccnc2c1O)c1ccccc1 (configuration not stated)	0	0	0	75
COc1ccc(Cl)cc1NC(=O)CN1C(=O)CC(c2ccco2)Sc2ccccc21 (configuration not stated)	0	0	0	45.2
CCOC(=O)c1c(C)oc2ccc(OC(C)C(=O)OC)cc12 (configuration not stated)	0	0	0	0
O=C(Nc1ccccc1C(=O)N/N=C/c1ccncc1)c1ccccc1	0	0	0	41
COC(=O)c1sc(NC(=O)CCCS(=O)(=O)c2nc(-c3ccccc3OC)cc(C(F)(F)F)n2)c(C(=O)OC)c1C	0	0	0	0
SMILES	MITF primary	GPR151 ag	FBW7 act	TEAD-YAP inh
O=C(c1ccc(Br)cc1)c1cc([N+](=O)[O-])ccc1N1CCOCC1	0	0	0	54.4
CNC(=O)c1c(NC(=O)c2cc(Cl)ccc2Cl)sc2c1CCCCC2	0	0	0	0
COc1ccc(CCNC(=O)c2nnn(-c3ccc4c(c3)OCCO4)c2N)cc1OC	0	0	0	64.8
Cc1c(Br)c(C(F)(F)F)nn1CC(=O)Nc1cc(C(F)(F)F)ccc1Cl	0	0	0	0
COC(=O)C1=C(C)NC(=S)NC1c1ccc(OCC(=O)N2CCCCCC2)c(OC)c1 (configuration not stated)	0	0	0	0
CCOc1ccc(C2C(C(=O)OCc3ccccc3)=C(C)Nc3nnnn32)cc1OCC (configuration not stated)	0	0	0	0
C=CCNc1cc(C)nc2cc(-c3ccc(F)cc3)nn12	0	0	0	0
CC(c1ccccc1)N1COc2c(cc(Cl)c3cccnc23)C1 (configuration not stated)	64	0	0	48
CCC(=O)Nc1ccc(-c2cn3ccccc3n2)cc1	0	0	0	39.6
CC(=O)N1CCc2c(sc(NC(=O)CCc3ccccc3)c2C(N)=O)C1	0	0	0	51.2
O=C(CCc1ccccc1)NC(=S)Nc1cccc(S(=O)(=O)N2CCCC2)c1	0	0	0	47
COc1ccccc1Nc1c2c(nc3ccccc13)CCC2	0	0	0	54
CCCNC(=O)c1ccnc(N2CCCC(C(=O)N(CC)CC)C2)c1 (configuration not stated)	0	0	0	0
CC[n+]1c(C)sc2ccc(C)cc21	0	0	0	0
O=C(c1ccccc1)c1cc(Cl)ccc1Nc1nc(-c2ccccc2)c2cc(Cl)ccc2n1	0	0	0	0
COc1ccc(C(=O)N/N=C(\C)CC(=O)NCc2ccco2)cc1OC	0	0	0	35.1
CCOc1cc(/C=N/n2cnnc2)cc(I)c1O	65	0	0	0
